Read-out in test [1]: Interleukin-8 (IL8), CXCL8 (gene 3576)
Kind of test: BSK_3C_IL8: BioMAP Diversity Plus: 3C Assay for Interleukin-8 (IL8) Biomarker Activity (AID 2283020). Particulars: primary human endothelial cells (HUVEC); actives raise or lower the signal. In outline:
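Using DMSO-treated wells as the baseline, bidirectional curve fitting was applied to ELISA-measured IL-8 from human umbilical vein endothelial cultures sampled 24 h after compound addition.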

Read-out in test [2]: Monokine induced gamma interferon (MIG), CXCL9 (gene 4283)
Briefly: BSK_3C_MIG: BioMAP Diversity Plus: 3C Assay for Monokine induced gamma interferon (MIG) Biomarker Activity (AID 2283021).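 On AC50: MIG protein level measured by immunoassay in the treated endothelial cultures.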 To be noted: primary human endothelial cells (HUVEC); actives raise or lower the signal. In outline: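 ELISA-measured MIG in dosed HUVEC 3C cultures at 24 h, analysed by bidirectional fitting with DMSO defining baseline activity.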

The target of test [3] is human Vitamin D Receptor (VDR), VDR (gene 7421) (UniProt P11473). Kind of test: ATG_VDR_TRANS: Attagene TRANS-FACTORIAL HepG2 Assay for human Vitamin D Receptor (VDR) (AID 2283022; active means hit-call score of the fitted dose curve at least 0.9, where 1 is the maximum). A digest of the protocol:
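Fluorescence of labelled reporter cDNA fragments, resolved by capillary electrophoresis, gives mRNA induction after 24 h treatment of HepG2 cells carrying transfected Gal4-fusion reporter units. Activity is fitted in the positive direction with DMSO as baseline.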

Test [4] in a line: BSK_3C_SRB: Viability Assessment in the BioMAP Diversity Plus: 3C Assay (AID 2283023).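 Further: fitted both ways against DMSO so a hit may be signal rise or drop.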 To be noted: primary human endothelial cells (HUVEC). A digest of the protocol: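 Cells were dosed with chemical, cultured 24 h, fixed with 10% TCA, stained with 0.1% SRB and read at 560 nm. Human umbilical vein endothelium was used; DMSO served as negative control and baseline.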
Read-out in test [5]: Matrix Metallopeptidase 1 (MMP1), MMP1 (gene 4312)
Briefly: BSK_BE3C_MMP1: BioMAP Diversity Plus: BE3C Assay for Matrix Metallopeptidase 1 (MMP1) Biomarker Activity (AID 2283024). To be noted: primary human bronchial epithelial cells; actives raise or lower the signal. A digest of the protocol: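 In this multiplexed primary-cell system, human bronchial epithelium received chemicals for 24 h before an ELISA for MMP1. Values reflect bidirectional fits normalised to the DMSO baseline.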

Test [6] can be described thus: BSK_3C_Vis: BioMAP Diversity Plus: 3C Assay for Morphology Visualization (AID 2283025).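 Further: fitted both ways so gain or loss versus DMSO counts.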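 On AC50: light microscopy image of cell morphology used as background control.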 Particulars: primary human endothelial cells (HUVEC). A digest of the protocol: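 Light-microscopy morphology readout, 24 h exposure, human primary umbilical vein endothelium; analysed relative to DMSO with bidirectional fitting.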
Read-out in test [7]: Pselectin, SELP (gene 6403)
Kind of test: BSK_4H_Pselectin: BioMAP Diversity Plus: 4H Assay for Pselectin Biomarker Activity (AID 2283026). To be noted: primary human endothelial cells (HUVEC); actives raise or lower the signal. In outline:
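Bidirectional fits against DMSO gave the endpoint. Cells: primary human umbilical vein endothelium, chemical-treated for 24 h before ELISA detection of P-selectin.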

The nature of test [8]: BSK_4H_SRB: Viability Assessment in the BioMAP Diversity Plus: 4H Assay (AID 2283027).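 Further: cells exposed to compound for 24 h before staining.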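 On AC50: curves fitted both ways versus DMSO so AC50 may be loss or gain.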 Particulars: primary human endothelial cells (HUVEC). A digest of the protocol:
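Cytotoxicity read-out in primary human endothelial cells: after 24 h compound exposure, cells were TCA-fixed (10%), stained with 0.1% SRB and absorbance taken at 560 nm. Values fitted in both directions relative to DMSO.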

Test [9] can be described thus: BSK_BE3C_SRB: Viability Assessment in the BioMAP Diversity Plus: BE3C Assay (AID 2283028).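 On AC50: fitted both ways so AC50 may mark signal gain or loss versus DMSO.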 Particulars: primary human bronchial epithelial cells. In outline: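 Overt cytotoxicity was assessed as total protein in confluent human primary bronchial epithelial cultures 24 h after chemical addition, using 0.1% sulforhodamine B staining read at 560 nm.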
Read-out in test [10]: Thrombomodulin, THBD (gene 7056)
Kind of test: BSK_3C_Thrombomodulin: BioMAP Diversity Plus: 3C Assay for Thrombomodulin Biomarker Activity (AID 2283029). To be noted: primary human endothelial cells (HUVEC); actives raise or lower the signal. A digest of the protocol:
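In a multiplexed primary-cell system, human umbilical vein endothelium received chemical and was assayed 24 h later for thrombomodulin by ELISA. Parallel cultures were SRB-stained (0.1% SRB after 10% TCA fixation, read at 560 nm) to flag cytotoxicity.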

Read-out in test [11]: Urokinase-type plasminogen activator receptor (uPAR), PLAUR (gene 5329)
Briefly: BSK_4H_uPAR: BioMAP Diversity Plus: 4H Assay for Urokinase-type plasminogen activator receptor (uPAR) Biomarker Activity (AID 2283030). To be noted: primary human endothelial cells (HUVEC); actives raise or lower the signal. In outline: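 Chemicals are dosed onto human vascular endothelial primary cells (umbilical vein). After 24 h, uPAR is read by ELISA. Gain or loss of signal is fitted relative to DMSO.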

Read-out in test [12]: Vascular endothelial growth factor receptor 2 (Homo sapiens) (UniProt P35968)
Briefly: BSK_4H_VEGFRII: BioMAP Diversity Plus: 4H Assay for Vascular endothelial growth factor receptor 2 (VEGFR2) Biomarker Activity (AID 2283031).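 On AC50: cell-surface VEGFR2 protein level quantified by ELISA.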 Particulars: primary human endothelial cells (HUVEC); actives raise or lower the signal. In outline:
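VEGFRII levels on human vascular endothelial primary cells were determined by ELISA at 24 hours post-dosing, with gain- or loss-of-signal fitted against DMSO controls.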

Read-out in test [13]: Human Leukocyte Antigen - DR isotype (HLADR), HLA-DRA (gene 3122)
Briefly: BSK_BE3C_HLADR: BioMAP Diversity Plus: BE3C Assay for Human Leukocyte Antigen - DR isotype (HLADR) Biomarker Activity (AID 2283032). To be noted: primary human bronchial epithelial cells; actives raise or lower the signal. In outline:
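BioMAP BE3C format: human bronchial epithelium, 24 h compound treatment, ELISA detection of HLA-DR, with bidirectional analysis relative to DMSO.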

Read-out in test [14]: Vascular cell adhesion molecule 1 (VCAM1), VCAM1 (gene 7412)
Kind of test: BSK_4H_VCAM1: BioMAP Diversity Plus: 4H Assay for Vascular cell adhesion molecule 1 (VCAM1) Biomarker Activity (AID 2283033).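 On outcome: cell-surface VCAM-1 protein measured by ELISA.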 To be noted: primary human endothelial cells (HUVEC); actives raise or lower the signal. A digest of the protocol: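 In this human endothelial (HUVEC) system, biomarker ELISA was run 24 h after compound addition, and total protein in parallel wells was assessed by SRB at 560 nm; DMSO served as negative control.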

Read-out in test [15]: Interferon-gamma inducible Protein 10 (IP10), CXCL10 (gene 3627)
Kind of test: BSK_BE3C_IP10: BioMAP Diversity Plus: BE3C Assay for Interferon-gamma inducible Protein 10 (IP10) Biomarker Activity (AID 2283034). To be noted: primary human bronchial epithelial cells; actives raise or lower the signal. In outline:
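BE3C cells (human bronchial epithelial, primary); 24 h exposure; ELISA for IP-10; DMSO-referenced bidirectional fit.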

Read-out in test [16]: Monokine induced gamma interferon (MIG), CXCL9 (gene 4283)
Kind of test: BSK_BE3C_MIG: BioMAP Diversity Plus: BE3C Assay for Monokine induced gamma interferon (MIG) Biomarker Activity (AID 2283035). To be noted: primary human bronchial epithelial cells; actives raise or lower the signal. A digest of the protocol:
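ELISA quantified MIG after 24 h exposure of primary bronchial epithelial cultures, analysed in both directions relative to DMSO. Cytotoxicity tracked in parallel cultures by sulforhodamine B staining.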

Read-out in test [17]: Transforming growth factor beta 1 (TGFb1), TGFB1 (gene 7040)
Briefly: BSK_BE3C_TGFb1: BioMAP Diversity Plus: BE3C Assay for Transforming growth factor beta 1 (TGFb1) Biomarker Activity (AID 2283036;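 on outcome: TGF-b1 protein level measured by ELISA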). To be noted: primary human bronchial epithelial cells; actives raise or lower the signal. In outline:
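TGF-b1 measured via ELISA, 24 h after chemical dosing of human bronchial epithelial cells (BE3C). Overt cytotoxicity assessed in parallel by SRB (0.1%, TCA-fixed, 560 nm); analysis bidirectional relative to DMSO.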

Read-out in test [18]: Plasminogen activator inhibitor-1 (PAI1), SERPINE1 (gene 5054)
Kind of test: BSK_BE3C_PAI1: BioMAP Diversity Plus: BE3C Assay for Plasminogen activator inhibitor-1 (PAI1) Biomarker Activity (AID 2283037). Particulars: primary human bronchial epithelial cells; actives raise or lower the signal. In outline:
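In this multiplexed primary-cell system, bronchial epithelial cells receive test chemical and are sampled at 24 h. PAI-1 is read by ELISA, with DMSO serving as negative control for bidirectional fitting.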

Read-out in test [19]: urokinase plasminogen activator (uPA), PLAU (gene 5328)
Kind of test: BSK_BE3C_uPA: BioMAP Diversity Plus: BE3C Assay for urokinase plasminogen activator (uPA) Biomarker Activity (AID 2283038).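 On outcome: uPA protein level quantified by ELISA in cell cultures; uPA read one day after compound addition.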 To be noted: primary human bronchial epithelial cells; actives raise or lower the signal. A digest of the protocol:
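Measured by ELISA: uPA from human primary bronchial epithelial cells 24 h after chemical treatment. Values derive from bidirectional curve fitting with DMSO serving as negative control. Total protein by SRB staining in parallel wells flagged overt cytotoxicity.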

Read-out in test [20]: Urokinase-type plasminogen activator receptor (uPAR), PLAUR (gene 5329)
Kind of test: BSK_BE3C_uPAR: BioMAP Diversity Plus: BE3C Assay for Urokinase-type plasminogen activator receptor (uPAR) Biomarker Activity (AID 2283039).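 Further: uPAR protein level measured by ELISA on the cells; cells exposed to compound for one day before measurement.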 Particulars: primary human bronchial epithelial cells; actives raise or lower the signal. A digest of the protocol:
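Chemically treated human bronchial epithelial cells (lung primary) are assayed for uPAR by ELISA after 24 h, with data fitted in both directions using DMSO as negative control.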

The values that follow come from PubChem BioAssay (EPA / NIEHS).

Values joined by “and” are separate entries in the source; they are usually repeats but may differ in a detail not shown here. Equal values may be shown once. Results filed as inconclusive are left out. The source holds several records for some structures; these can differ, active in one and inactive in another. Active and inactive are the calls of the source. How the source made its calls, unless noted: active means hit-call score of the fitted dose curve at least 0.9, where 1 is the maximum; inactive means score below 0.9.

human Vitamin D Receptor (VDR), VDR (gene 7421), sequence (P11473 whole entry, looked up, the tested form may be a part): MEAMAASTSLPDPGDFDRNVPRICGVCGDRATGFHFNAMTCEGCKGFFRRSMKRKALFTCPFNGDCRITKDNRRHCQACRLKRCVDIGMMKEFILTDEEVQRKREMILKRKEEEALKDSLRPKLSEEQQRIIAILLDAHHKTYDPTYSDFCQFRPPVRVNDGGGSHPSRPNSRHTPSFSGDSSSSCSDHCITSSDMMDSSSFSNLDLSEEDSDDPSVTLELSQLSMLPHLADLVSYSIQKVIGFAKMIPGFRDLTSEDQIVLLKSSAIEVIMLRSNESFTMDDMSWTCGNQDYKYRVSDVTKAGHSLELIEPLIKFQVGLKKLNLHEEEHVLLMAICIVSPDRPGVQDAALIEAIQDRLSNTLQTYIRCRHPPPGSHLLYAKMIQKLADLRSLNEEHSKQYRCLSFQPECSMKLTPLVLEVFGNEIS

One may read the AC50 as the concentration giving half of the maximal activity seen. With `Cc1[nH]nc2c1N=C(c1ccccc1Cl)c1cc([N+](=O)[O-])ccc1N2`, the result in [1], in test [2], in test [3], in [5], in test [10] and in [19] was inactive. Also, in test [20], the outcome was inactive. Moreover, the concentration at half-maximal activity (AC50) in test [4] was 750 nM (active); in [6] it was 645 nM (active); in test [7], 639 nM (active); in [8], 733 nM (active); in [9] it was 20300 nM (active); in test [11], 666 nM (active). For the same molecule, the half-maximal activity concentration (AC50) is 2430 nM (active) in test [12]; 10.3 µM (active) in test [13]; 2560 nM (active) in test [14]; 12200 nM (active) in test [15]; 19300 nM (active) in test [16]; 21600 nM (active) in [17]. In addition, the concentration at half-maximal activity (AC50) in test [18] is 1620 nM (active).

As to `OCC(F)(F)C(F)(F)C(F)(F)C(F)(F)C(F)(F)C(F)(F)C(F)(F)C(F)(F)C(F)(F)C(F)(F)C(F)(F)F`, the result in test [1], in test [2], in test [3], in test [5], in test [7] and in test [8] was inactive. For the same molecule, the outcome in test [9], in test [10], in test [11], in test [12], in [14] and in test [15] was inactive. Further, the outcome in test [16], in [18], in test [19] and in test [20] was inactive. The concentration at half-maximal activity (AC50) was 271 nM (active) and 201 nM (active) in test [4]; 275 nM (active) in test [7]; 423 nM (active) in test [10]; 251 nM (active) and 154 nM (active) in [13]; 218 nM (active) in test [15].

Turning to `O=C(O)CCC(F)(F)C(F)(F)C(F)(F)C(F)(F)C(F)(F)F`, the result in [1], in test [2], in test [3], in test [4], in test [5] and in [7] was inactive. Besides, the result in test [8], in [9], in test [10], in test [11], in test [12] and in [13] was inactive. The result in test [14], in test [15], in test [16], in test [18], in test [19] and in [20] was inactive.

For `CCCCCCCCCCCCCCCCCC[N+](C)(C)Cc1ccccc1`, the AC50 in test [1] is 4380 nM (active); in test [2] it was 5260 nM (active); in [4], 299 nM (active); in [5], 10000 nM (active); in test [6] it was 425 nM (active); in test [7], 975 nM (active). Also, the AC50 was 2630 nM (active) in [8]; 590 nM (active) in [11]; 2.05 µM (active) in test [13]; 2800 nM (active) in test [14]; 4270 nM (active) in [15]; 5770 nM (active) in test [16]. In test [19], the concentration at half-maximal activity (AC50) is 10000 nM (active). Moreover, the outcome in [3], in test [9], in [10], in [12], in [17] and in test [18] was inactive. Further, in test [20], the outcome was inactive.

Take `OCC(CO)(CBr)CBr`: the outcome in [1], in test [2], in test [4], in test [5], in [6] and in test [7] was inactive. The outcome in test [8], in test [9], in test [10], in test [11], in test [12] and in [13] was inactive. In addition, the outcome in test [14], in test [15], in test [16], in [17], in test [18] and in test [19] was inactive. The outcome in [20] was inactive.
